Source: PubChem BioAssay (The Scripps Research Institute Molecular Screening Center)
Compounds with a hit are over-represented: about 3.5% of the library has one in this group of screens.
FBW7 act – activators of human E3 ligase FBW7. Q969H0. AlphaScreen FBW7–phospho-cyclin E peptide binding, activator screen. normalized activity (activation), % at 26.1 µM. hit rate 0.13% among 650,000. AID 1259310; in the data active means normalized activity above about 1.9%;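 further: purified mutant Fbw7 with reduced substrate affinity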
MITF primary – inhibitors of human MITF | AlphaScreen MITF homodimerization, bead proximity signal | O75030 | hit rate 0.91% among 650,000 | inhibition, % at 2.6 µM; in the data active means inhibition above about 50%;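 further: 0% = vehicle wells with protein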
TEAD-YAP inh – TEAD-YAP interaction inhibition | HEK-TIYL cells, TEAD-Gal4/YAP UAS-luciferase luminescence | inhibition, % at 9.12 µM | hit rate 1.4% among 640,000; in the data active means inhibition above about 32%;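 further: 0% = median of test compound wells and 100% = reference inhibitor wells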
GPR151 ag – activates the human receptor GPR151; activation, % at 11.2 µM; Q8TDV0; PathHunter beta-arrestin GPR151 cells, luminescence; hit rate 1% among 650,000; in the data active means activation above about 4.9%;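 further: 0% = median of compound wells and 100% = cells with positive control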
Target sequence (Q8TDV0 whole entry, looked up): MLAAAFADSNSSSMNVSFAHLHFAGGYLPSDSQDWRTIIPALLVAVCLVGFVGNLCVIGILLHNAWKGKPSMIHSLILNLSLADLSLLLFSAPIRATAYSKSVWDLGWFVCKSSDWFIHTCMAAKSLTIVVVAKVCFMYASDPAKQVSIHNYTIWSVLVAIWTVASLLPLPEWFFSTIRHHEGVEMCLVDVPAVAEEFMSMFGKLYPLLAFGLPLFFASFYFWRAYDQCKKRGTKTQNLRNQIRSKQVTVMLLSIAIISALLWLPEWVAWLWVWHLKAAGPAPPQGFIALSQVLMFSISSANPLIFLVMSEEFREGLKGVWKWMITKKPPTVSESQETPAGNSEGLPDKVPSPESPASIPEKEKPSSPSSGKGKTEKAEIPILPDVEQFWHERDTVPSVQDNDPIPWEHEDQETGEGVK
GPR151 confirm – human GPR151 activation, confirmation screen | shares compounds with GPR151 ag | GPR151 PathHunter beta-arrestin cells, luminescence, 90 min; % of EA-reagent control over plate median | activation, % at 11.2 µM | 6,700 tested, under 10 active;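 active means mean percent activation across replicates above the confirmation screen cutoff of 4.91%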
GPR119 counter – GPR119 activation, counter-screen for GPR151 activators; activation, % at 11.2 µM; hit rate 0.3% among 6,700; GPR119 PathHunter beta-arrestin cells, luminescence, 90 min; 0 = compound-well median, 100 = enzyme-acceptor control; AID 1508611; shares compounds with GPR151 ag;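 active means mean percent activation in the counterscreen above 29.09%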;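 further: counterscreen on off-target GPR119 to flag nonselective hits from the GPR151 activator screen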
Starred values were filed as active, the others as inactive; · = no result given; ! = not active in a repeat.

SMILES	FBW7 act	MITF primary	TEAD-YAP inh	GPR151 ag	GPR151 confirm	GPR119 counter
COc1ccc(C(=O)Nc2nnc(S(=O)(=O)N3c4ccc(C)cc4CC3C)s2)cc1 (stereo not given)	0	-3	-8	0	·	·
Cc1sc2ccccc2[n+]1CCCS(=O)(=O)O	0	2	-1	3	·	·
O=C(NNC(=S)NCc1ccccc1)c1ccc(Br)o1	0	3	7	6.3*	-1	-3
FC(F)(F)c1ccc(Cn2cnc3c(NCc4cccc(C(F)(F)F)c4)nc(Cl)nc32)cc1	0	12	4	2	·	·
CC(=O)N1CCN(C(=O)c2ccc3c(c2)OCO3)CC1	0	-2	3	5.5*	0	-3
Cc1cccc(C)c1NC(=O)c1cc2ccccc2oc1=O	1	4	6	6.0*	0	0
Cc1cccc(NC(=S)NCC(C)C)c1	0	1	7	3	·	·
COC(=O)c1ccc(CN(Cc2ccc(OC)c(OC)c2)S(=O)(=O)c2cc(OC)ccc2OC)cc1	1	4	4	0	·	·
CN1CCN(Cc2ccc(NC(=O)NCc3cccc4ccccc34)cc2)CC1	0	-11	6	7.0*	1	0
COc1cc(-c2nnc(SCC(=O)c3ccc(Cl)s3)o2)cc(OC)c1OC	0	4	6	0	·	·
CC1=C(C(=O)Nc2ccccc2C)C(c2ccco2)C(C#N)=C(SCC(=O)Nc2ccc(C)cc2)N1 (stereo not given)	0	-10	-15	2	·	·
COc1ccc(-c2noc(CCC(=O)Nc3ccc(C)c(C)c3)n2)cc1	0	8	-2	5.2*	2	7
Cc1ccccc1CNC(=O)CN(c1cccc([N+](=O)[O-])c1)S(C)(=O)=O	0	6	2	6.4*	0	-13
Cc1nn(C)cc1C(=O)NCCC(c1ccccc1)c1ccccc1	0	3	8	0	·	·
COc1ccc(-c2cc(C#N)nc(N3CCN(c4ccccc4)CC3)n2)cc1	0	-14	0	5.2*	0	-3
Cc1ccc(N(CC(=O)NCc2ccncc2)S(=O)(=O)c2ccc(F)cc2)cc1	0	8	-4	1	·	·
COc1ccc(OCc2cc(C(=O)N[C@H]3CCCCNC3=O)no2)c(Cl)c1	0	1	-47	5.0*	0	0
Cc1ccc(NC(=O)NC2(C(=O)NCc3ccncc3)CCCCC2)cc1	0	-11	-12	5.4*	-1	2
COc1ccc(CNC(=O)c2sc3nc(-c4cccs4)ccc3c2N)cc1	1	1	4	0	·	·
COC(=O)[C@@H]1C[C@@H](NC(=O)c2ccc(OC)cc2)CN1Cc1ccccc1	0	4	14	-1	·	·
Cc1ccc(CN2CCNC(=O)C2CC(=O)N2CCCN(Cc3ccccn3)CC2)o1 (stereo not given)	0	13	-1	5.6*	0	1
CCc1nc2ccc(C(=O)NC3CCCCC3C)cc2nc1CC (stereo not given)	0	-14	-20	2	·	·
Cc1ccccc1-n1c(=O)cc(NCCCn2ccnc2)[nH]c1=O	0	8	0	14*	1	3
COc1ccc(S(=O)(=O)Nc2cccc3c([N+](=O)[O-])cccc23)cc1OC	0	-7	-20	6.0*	0	7
CCCCC(=O)Nc1nnc(S(=O)(=O)N(C)c2cccc(C)c2)s1	0	8	1	6.7*	1	-2
SMILES	FBW7 act	MITF primary	TEAD-YAP inh	GPR151 ag	GPR151 confirm	GPR119 counter
c1ccc(-c2cnn3c(NCc4cccs4)ccnc23)cc1	0	12	-48	0	·	·
CS(=O)(=O)Oc1ccc(Cl)cc1/C=C1/N=C(c2cccs2)OC1=O	0	2	-6	5.3*	1	-3
Cc1cc(NC(=O)C(C)(C)C)ccc1Br	0	-7	0	2	·	·
C=CCOC(=O)C1C(c2ccccc2)c2c([nH][nH]c2=O)CC1(C)O (stereo not given)	0	-6	-6	0	·	·
CSc1cccc(NC(=O)C2C3C=CC4(O3)C2C(=O)N(C(C)C)C4C(=O)NC2CCCC(C)C2C)c1 (stereo not given)	0	8	4	5.8*	1	-1
COc1ccc(-c2noc(N(C)CC(=O)N3CCN(c4ccccc4OC)CC3)n2)cc1	0	2	-6	6.5*	0	-21
C=CCOC(=O)C1C(c2cccc(Br)c2)c2c([nH][nH]c2=O)CC1(C)O (stereo not given)	0	-15	-3	6.0*	-1	-11
COc1cc2ccccc2cc1C(=O)Nc1nc2c(s1)CCCC2	0	-9	-70	-1	·	·
CC(C)CCNC(=O)c1c(O)c2cccc3c2n(c1=O)CC3	0	1	-2	7.0*	0	-11
Cn1ncc2c(N3CCOCC3)nc(NCc3ccco3)nc21	0	17	-2	5.4*	0	-3
Cc1ccc2c(c1)cc(CN(Cc1cccs1)C(=O)c1cccs1)c1nnnn12	0	0	3	1	·	·
COC(=O)c1ccc(NC(=O)/C=C/c2ccccc2Cl)cc1	1	5	-5	6.1*	0	6
O=C(Nc1cccc(Cl)c1)c1ccccc1I	0	2	-36	1	·	·
CCCOc1ccc(C2C(C(=O)OC3CCCCC3)=C(C)NC3=C2C(=O)CCC3)cc1OC (stereo not given)	1	12	17	7.2*	-1	-6
O=C(CCC1(Cc2ccc3c(c2)OCO3)CCC(=O)N1)NCc1ccc(-n2cccn2)cc1 (stereo not given)	0	6	16	-1	·	·
COc1ccc(-c2cnc(SCC(=O)NCc3ccc(C)cc3)[nH]2)cc1	0	8	5	0	·	·
Cn1cc(S(=O)(=O)NCCC(c2ccccc2)c2ccccc2)c(=O)n(C)c1=O	1	11	0	4.9*	0	6
O=C(COc1ccccc1)Nc1ccc(Cl)cn1	0	-1	-19	7.8*	0	-5
CCC(C)(C)c1ccc(OCCOCCn2cc([N+](=O)[O-])nc2C)c(C(C)(C)CC)c1	0	-9	1	5.6*	0	6
C=CCC(O)(CC=C)C(C)NC(=O)C1CC(Cc2cccc(Cl)c2)=NO1 (stereo not given)	0	4	-2	11*	1	9
O=C(NCc1cccnc1)c1ccc2nc(Nc3ncccn3)sc2c1	0	-15	-32	1	·	·
C=CCOC(=O)c1[nH]c2c(c1C)C(=O)CC(c1ccc(OC)c(OC)c1)C2 (stereo not given)	0	17	3	0	·	·
N#C/C(=C(/O)COc1ccc([N+](=O)[O-])cc1)c1nnc2n1CCCCC2	0	-3	-8	5.8*	0	-6
Cc1ccc(CNC(=O)Cc2ccc(Cl)cc2)cc1	0	1	-12	8.4*	0	-2
O=C(NCCc1nc2ccccc2[nH]1)c1ccc(Cl)cc1Cl	0	-2	-10	1	·	·
O=C(O)COc1coc(CN2CCN(c3cccc(Cl)c3)CC2)cc1=O	0	-14	5	-2	·	·
